The full list was thinned out, with hits kept by preference.
PLAP act: activates human placental alkaline phosphatase; purified PLAP enzyme, luminescent substrate read-out; stronger effect = higher value; activation fold at 20 µM; 96,000 compounds, 1.2% hits; in the data active = activation fold above about 2
Target sequence (P05187 whole entry, looked up): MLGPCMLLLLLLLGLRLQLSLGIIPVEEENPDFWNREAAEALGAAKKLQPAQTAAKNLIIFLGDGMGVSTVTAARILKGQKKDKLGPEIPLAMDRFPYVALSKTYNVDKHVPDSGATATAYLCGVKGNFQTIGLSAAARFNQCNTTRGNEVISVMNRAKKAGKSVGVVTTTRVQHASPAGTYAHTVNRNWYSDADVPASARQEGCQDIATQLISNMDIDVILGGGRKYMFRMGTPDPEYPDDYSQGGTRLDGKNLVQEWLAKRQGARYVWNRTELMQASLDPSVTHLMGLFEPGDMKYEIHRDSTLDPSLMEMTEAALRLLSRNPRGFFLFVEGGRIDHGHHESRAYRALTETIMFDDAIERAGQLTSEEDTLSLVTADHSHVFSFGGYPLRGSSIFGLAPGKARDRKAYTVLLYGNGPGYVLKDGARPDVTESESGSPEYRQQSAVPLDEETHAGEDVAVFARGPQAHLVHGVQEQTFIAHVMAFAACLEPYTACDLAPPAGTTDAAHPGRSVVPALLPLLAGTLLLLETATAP
TNAP act DEA: activators of human TNAP at intermediate phosphate acceptor | AID 813 | purified TNAP, CDP-star luminescence, 100 mM DEA, 30 min; stronger effect = higher value; scale: 0 levamisole-inhibited, 1 vehicle-only enzyme | activation factor at 20 µM | 64,000 tested, under 10 active;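 active = activation factor of at least 2 at 20 µM, relative to controls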
Ec RNAP inh: Escherichia coli RNA polymerase inhibition; E. coli RNA polymerase, fluorescence transcription assay; 62,000 compounds, 0.2% hits; P0A8V2; inhibition, %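 (tested at 10 µM)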; in the data active = inhibition above about 20%
A number is an active result; 0 = inactive; - = not tested or not shown.

SMILES	PLAP act	TNAP act DEA	Ec RNAP inh
CC(=O)Nc1cccc(-c2nnc(SCC(=O)n3c4c(c5ccccc53)CCCC4)n2C)c1	0	-	-
Cc1ccc(-c2cc(C(=O)N/N=C\c3cnn(C)c3C)c3ccccc3n2)cc1C	2	-	-
COc1cccc(C(=O)Nc2ncc3c(n2)CC(C)(C)CC3=O)c1	0	0	0
COC(=O)c1cc(=O)n(CCc2ccc(OC)c(OC)c2)c(=Nc2ccc(F)c(Cl)c2)s1	0	-	-
CCC(CC)C(=O)Nc1ccccc1NC(C)=O	0	0	0
Cc1nnsc1C(=O)NC1CCCCC1	0	-	-
CCC(C)(C)n1nnnc1CN1CCc2ccccc21	0	-	-
O=C(c1ccccc1)c1cn[nH]c1-c1ccccc1O	2.2	-	-
COc1ccc(CNC(=O)c2c(N)n(CCCN3CCOCC3)c3nc4ccccc4nc23)cc1	0	-	-
O=C(Nc1nc2c(s1)CCCC2)Oc1ccccc1	0	0	0
Oc1c(C(c2ccco2)N2CCN(C(c3ccccc3)c3ccccc3)CC2)sc2ncnn12 (configuration not stated)	2.1	0	0
COc1cc(CNc2ncn[nH]2)cc(Br)c1OC	2.5	0	0
CCOC(=O)CCSc1nnc(-c2cccnc2)n1-c1ccccc1OC	0	0	0
COc1ccccc1NC(=O)CSc1nnc(Cc2ccccc2)o1	0	0	0
CCc1c(C)nc2cc(-c3ccc(OC)c(OC)c3)nn2c1NCC1CC1	2	-	-
CC(C)(C)C(=O)Nc1ccnc(-c2cccnc2)n1	0	-	-
Cc1ccc(-c2cc(C(=O)N3CCOCC3)c3ccccc3n2)cc1	0	0	0
Cn1c(Cc2cccs2)nnc1SCc1nc2ccccc2[nH]1	2	0	0
COc1cc(NS(=O)(=O)c2ccc(C)cc2)c2ncccc2c1	-	0	0
CCOC(=O)C(C(=O)OCC)C(C(=O)OCC)N1CCOCC1 (configuration not stated)	0	-	-
O=C(NCN1CCCCC1)c1cnccn1	0	0	0
CCCCc1nc(SCC(=O)Nc2ncccn2)n[nH]1	0	-	-
COc1cccc(C(=O)N/N=C/c2cn[nH]c2-c2ccc(OC)cc2OC)c1	2.2	-	-
COc1ccc(-c2nc(C)c(C(C)=O)n2O)cc1OC	0	0	0
CCN1CCN(C(=O)c2cc3cc4cc(OC)ccc4nc3s2)CC1	0	0	0
SMILES	PLAP act	TNAP act DEA	Ec RNAP inh
O=C(Nc1ccc2c(c1)N(Cc1ccccc1)C(=O)c1ccccc1S2)NC1CC1	2.1	-	-
NC(=O)C1CCN(Cc2nc3cc(Cl)ccc3c(=O)[nH]2)CC1	2	-	-
CCOC(=O)c1c(-c2ccc(C)o2)csc1NC(=O)CSc1ncn[nH]1	2.2	-	-
O=c1oc2c3c4c(cc2c(C(F)(F)F)c1CCN1CCOCC1)CCCN4CCC3	0	0	-
Cc1ccccc1C(=O)NNC(=O)Cc1ccccc1	2	-	-
COc1ccc(OC)c(NC(=O)CSCc2cnn(-c3ccccc3)c2-n2cccc2)c1	0	0	0
CO/N=C/NC(=O)NOCc1ncc(C(F)(F)F)cc1Cl	0	-	-
NC(=O)c1oc2ccc(Cl)cc2c1NC(=O)CN1CCOCC1	0	0	0
COc1ccc(NS(=O)(=O)c2cccc(C(=O)N/N=C(\C)c3ccc(-n4ccnc4)cc3)c2)cc1	2.1	-	-
CCN(c1ccc(NC(=O)COC(=O)c2ccc(S(=O)(=O)N3CCCC3)cc2)cc1)C(C)C	0	-	-
CCOc1ccc(NC(=O)N(CCC(C)C)C2CCN(C(C)=O)CC2)cc1	2	-	-
O=C(COC(=O)C1c2ccccc2Oc2ccccc21)NC1CCS(=O)(=O)C1 (configuration not stated)	0	0	0
Cn1c(=O)c2c(nc(SCC(=O)N3CCc4ccccc43)n2Cc2ccccc2)n(C)c1=O	0	0	0
COc1ccc(-c2cnn3c4c(c(C)nc23)CCN4C(C)C)cc1OC	0	-	-
Cc1ccc2oc(=O)c3cc(C(=O)N4CCN(c5ncccn5)CC4)sc3c2c1	-	0	0
Cc1c(CCO)c(=O)n(-c2ccccc2)n1S(=O)(=O)c1ccc(Cl)cc1	0	-	-
CCCOC(=O)c1ccc(Oc2cn[nH]c2-c2ccc(OCC)cc2O)cc1	0	0	0
C/C(=N\NC(=O)c1cccc(S(=O)(=O)Nc2ccccc2Cl)c1)c1ccc(-n2ccnc2)cc1	0	-	-
O=C(CSC1=NCCN1)C1COc2ccccc2O1 (configuration not stated)	0	0	-
Cn1c2c(c(=O)n(C)c1=O)C(c1ccccc1OC(F)F)C1=C(CCCC1=O)N2 (configuration not stated)	-	0	0
CCNC(=S)NNC(=O)c1cc(-c2cccc(OCC)c2)nc2ccccc12	2.7	-	-
CCN(CC)c1ccc(C2C(C(=O)OC(C)C)C(=O)CC(C)(O)C2C(=O)OC(C)C)cc1 (configuration not stated)	0	-	-
